We go through seven molecules from ChEMBL document CHEMBL1157539, “Thousands of chemical starting points for antimalarial lead identification” (Nature, 2010).

The assay relates to HepG2. The assay is described as follows: GSK_TCMDC: Percent inhibition of human HepG2 cell line. Test compounds present at 10uM. The class given is functional.
As a reminder, the Inhibition is how much of the control response was suppressed. For `O=C(Nc1cccc(Cl)c1)c1cnc(N2CCN(c3ccncc3)CC2)c(Cl)c1.O=C(O)C(F)(F)F`, the Inhibition came out at 54%.
Molecule `Clc1cccc(CNc2nc(NCCc3c[nH]cn3)nc(NC3CCCCC3)n2)c1` showed an Inhibition of 17%.
For the molecule `CCN(CC)CCn1c(=N)n(CC(O)c2ccc(Cl)c(Cl)c2)c2ccccc21.Cl` (configuration not stated), the Inhibition was found to be 35%.
Next, `Cc1[nH]c2c(NCc3ccc(F)cc3)nccc2c1C`: 63%; `COc1ccc(CCNCCCCCCNCCc2cccc([N+](=O)[O-])c2)cc1OC.Cl`: 13%; `COc1ccc(CNCc2ccc(-c3cccc(-c4nc5ccccc5[nH]4)c3)cc2)cc1.O=C(O)C(F)(F)F`: 57%.
Then `CCN(CC)CCCN(CCCN(CC)CC)c1cc(C)nc(Nc2ccc(Cl)cc2)n1.O=C(O)C(=O)O`, with 11%.
